In PubChem BioAssay (NCI):
This is part of a sample that, as a whole, favours compounds with a hit. Of some 83,000 tested, about 20% had one in any assay.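 Percent growth is the endpoint: 0 to 100 indicates growth inhibition (40 means 60% inhibition), 0 means no net growth, and negative values indicate cell death.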 Active and inactive are the calls of the source. How the source made its calls: active means growth percent below 10; inactive means the rest.

Experiments:
Test in all cases: NCI-60 one-dose screen, 48 h (100 = growth as untreated, 0 = no growth, -100 = all killed)
Settings in all cases: 10 µM unless noted
[1] = test system: NCI-H23 lung
[2] = test system: NCI-H226 lung
[3] = test system: NCI-H322M lung
[4] = test system: HOP-62 NSCLC
[5] = test system: NCI-H460 lung
[6] = test system: HOP-92 NSCLC
[7] = test system: NCI-H522 lung
[8] = test system: A549/ATCC NSCLC
[9] = test system: 786-0 renal
[10] = test system: COLO 205 colon
[11] = test system: DU-145 prostate
[12] = test system: K-562 leukemia
[13] = test system: MALME-3M melanoma
[14] = test system: MDA-MB-231 breast
[15] = test system: RXF 393 renal
[16] = test system: SF-268 CNS
[17] = test system: SF-295 CNS
[18] = test system: SF-539 CNS
[19] = test system: UACC-257 melanoma
[20] = test system: M14 melanoma

Measured: growth

CCCCc1ccc(N=Nc2ccc(OCC[N+](C)(C)C)cc2)cc1
inactive: [1] 49.2% | [2] 51.9% | [3] 73.8% | [4] 20% | [5] 32.7% | [6] 25.8% | [7] 34.4% | [8] 33.2% | [9] 71.4% | [11] 60.5% | [12] 44.5% | [13] 69.4% | [14] 38.5% | [15] 22.9% | [16] 26.9% | [17] 32.9% | [18] 35.9% | [19] 71.4% | [20] 25.8%
active: [10] -5.3%

NC(=O)c1ccc(C2C3=C(CCCC3=O)OC3=C2C(=O)c2ccccc2C3=O)cc1 (stereo not given)
active: [1] -34.7% | [5] 7.97% | [7] -26.5% | [10] -1.47% | [12] 5.5% | [13] -16.3% | [14] 5.67% | [16] 9.54% | [18] 0.536% | [19] -7.13% | [20] -0.786%
inactive: [2] 113% | [3] 104% | [4] 23.6% | [6] 71.2% | [8] 26.7% | [9] 94.8% | [11] 12.1% | [15] 60% | [17] 42.9%

COc1cc(/C=C/C(=O)c2cccs2)ccc1OCc1ccc(Cl)nc1
inactive: [1] 77.5% | [2] 86.8% | [3] 85.9% | [4] 102% | [5] 83.6% | [6] 85.2% | [7] 86.1% | [8] 99% | [9] 75.3% | [10] 98.1% | [11] 47.7% | [12] 41.3% | [13] 81.9% | [14] 82.8% | [15] 94.9% | [16] 85.1% | [17] 105% | [18] 91% | [19] 91.3% | [20] 82%

C#C[C@@]1(O)[C@@H](CO)O[C@@H](n2cc(Cl)c3c(N)ccnc32)[C@@H]1O
inactive: [1] 71.9% | [2] 96.7% | [3] 74.6% | [4] 120% | [5] 25.1% | [6] 48.2% | [7] 75.1% | [8] 67% | [9] 81.2% | [10] 63.4% | [11] 56.1% | [12] 42.8% | [13] 82.3% | [14] 57.4% | [15] 106% | [16] 87.4% | [17] 81.9% | [18] 89.3% | [19] 89.2% | [20] 85.3%

C=C1C(=O)O[C@H]2[C@H]1CC/C(COC(=O)NCC(=O)Nc1ccc(OC)c(C(N)=O)c1O)=C\CC[C@@]1(C)O[C@@H]21
active: [7] -25.1% | [12] 8.95% | [18] 7.54%
inactive: [1] 95.6% | [2] 83.3% | [3] 92.2% | [4] 85.4% | [5] 97% | [6] 14.6% | [8] 86.3% | [9] 58.7% | [10] 10.8% | [11] 66.4% | [13] 59.7% | [14] 68.2% | [15] 16.5% | [16] 70.8% | [17] 101% | [19] 53.3% | [20] 62.9%

Cc1cc(C)c2nc(Nc3nc(C)c(C)c(=O)[nH]3)nc(C)c2c1
inactive: [1] 18.4% | [3] 23.8% | [4] 12.2% | [11] 19.1% | [12] 12.2% | [14] 27.8% | [16] 26.9% | [17] 11% | [18] 13.5% | [19] 14.1% | [20] 13.7%
active: [2] -4.16% | [5] 8.55% | [6] 7.24% | [7] 7.15% | [8] -32.4% | [9] 6.33% | [10] 1.63% | [13] -6.48% | [15] -32.4%

COc1ccc(-c2cc(-c3nnc(SCC(=O)Nc4ccc(/C(C)=N\O)cc4)o3)c3ccccc3n2)cc1
inactive: [1] 99.5% | [2] 96.3% | [3] 113% | [4] 99.3% | [5] 105% | [6] 109% | [7] 87% | [8] 100% | [9] 95.5% | [10] 118% | [11] 109% | [12] 96.5% | [13] 97.8% | [14] 114% | [15] 106% | [16] 101% | [17] 105% | [18] 111% | [19] 101% | [20] 115%

O=C1C(=O)c2c(nc3ccc(Br)cn23)-c2ccccc21
active: [1] -38.7% | [2] -92.6% | [3] -96.6% | [4] -96.5% | [5] -63.2% | [6] -75.3% | [7] -72.6% | [8] -63.5% | [9] -96.9% | [10] -82.4% | [11] -100% | [12] -59.8% | [13] -97.9% | [14] -20.1% | [15] -94.1% | [16] -71.7% | [17] -100% | [18] -99.1% | [19] -99% | [20] -92.9%

CCCn1c(N)c(C(N)=O)sc1=S
inactive: [1] 105% | [2] 103% | [3] 101% | [4] 98.9% | [5] 114% | [6] 89.5% | [7] 94.5% | [8] 112% | [9] 103% | [10] 118% | [11] 117% | [12] 119% | [13] 105% | [14] 99.8% | [15] 125% | [16] 97.2% | [17] 115% | [18] 109% | [19] 109% | [20] 103%

COc1ccc(NC(=O)Nc2ccc(Nc3nc(C)cc(Nc4ccc(C)cc4)n3)cc2)cc1
active: [1] -57.2% | [2] -71.4% | [3] -74.7% | [4] -94.1% | [5] -74.2% | [6] -54.1% | [7] -74.8% | [8] -83% | [9] -93.8% | [10] -78.7% | [11] -95.8% | [12] -60.9% | [13] -78.7% | [14] -75.8% | [15] -80.7% | [16] -67.9% | [17] -66% | [18] -89.5% | [19] -87.8% | [20] -82.9%

C(=C\c1cn(-c2ccccc2)nc1-c1ccccc1)/c1nnc(-c2c[nH]c3ccccc23)o1
inactive: [1] 51% | [2] 57.3% | [3] 80.3% | [4] 38.9% | [5] 14.1% | [6] 60.2% | [7] 61.5% | [8] 46.7% | [9] 40.6% | [10] 31.8% | [11] 27% | [12] 61.5% | [15] 53.5% | [16] 40.9% | [17] 29.8% | [18] 59.2% | [19] 107% | [20] 45.5%
active: [13] 7.81% | [14] 9.62%

CC1(c2ccccc2Cl)NC(=O)NC1=O (stereo not given)
inactive: [1] 95.2% | [2] 98.6% | [3] 98.8% | [4] 86.4% | [5] 106% | [6] 83.1% | [7] 85% | [8] 91.2% | [9] 99.2% | [10] 108% | [11] 105% | [12] 100% | [13] 101% | [14] 105% | [15] 113% | [16] 103% | [17] 97.1% | [18] 99.5% | [19] 91% | [20] 106%

COc1cc2c(Nc3ccc(NC(=O)Nc4ccc(Cl)c(C(F)(F)F)c4)c(Cl)c3)ncnc2cc1OCCCN1CCN(C)CC1
active: [4] -15% | [5] -70.4% | [7] -60.4% | [9] 6.31% | [10] -43.2% | [11] 2.84% | [12] -61% | [13] -50.8% | [14] -60.2% | [15] -40.5% | [17] -67.3% | [18] -77.9% | [20] 0.0561%
inactive: [1] 17.2% | [2] 73.9% | [3] 11.3% | [6] 27% | [8] 20.8% | [16] 20.2% | [19] 54.6%

COc1ccc2nc3c(n2c1)C(=O)C(=O)c1ccccc1-3
inactive: [2] 14.9% | [5] 14.9% | [6] 37.4% | [10] 42.7% | [14] 16.7%
active: [1] -42.1% | [3] -60.9% | [4] -72.9% | [7] -69.9% | [8] -24.3% | [9] 8.6% | [11] -92.5% | [12] -18.2% | [13] -90.1% | [15] -16.9% | [16] 2.6% | [17] -95.3% | [18] -95.3% | [19] -83.2% | [20] -82.9%

N#Cc1c(-c2ccc(F)cc2)nc(N=Nc2c(O)[nH]c3ccccc23)nc1N1CCOCC1
inactive: [1] 70.3% | [2] 57.7% | [3] 61.4% | [4] 72% | [5] 30.9% | [6] 17.3% | [7] 78.6% | [8] 23.4% | [9] 59.4% | [10] 77.9% | [11] 69.1% | [12] 91.8% | [13] 63.7% | [14] 66% | [15] 62.8% | [16] 77.3% | [17] 70.2% | [18] 85.5% | [19] 77.8% | [20] 72.3%

c1ccc(-c2cn3ccnc3c(-c3ccc4c(c3)ncn4C3CCCCC3)n2)cc1
inactive: [1] 103% | [2] 106% | [3] 97.1% | [4] 87.1% | [5] 104% | [6] 89.1% | [7] 83.9% | [8] 91% | [9] 91.8% | [10] 99.7% | [11] 97.4% | [12] 68.9% | [13] 120% | [14] 93.4% | [15] 76.7% | [16] 98.7% | [17] 101% | [18] 97.8% | [19] 110% | [20] 98.4%
